# From PubChem BioAssay (NCATS)
# Activity calls are given as the source filed them. Calls come from the whole dose curve.
# Assay: Cell Proliferation Assay Versus the ED40515 IL2 Dependent ATL cell lines (AID 1053195)
# Conditions: ED40515 IL2-dependent ATL cells
# Description: Adult T-cell leukemia (ATL) develops in individuals infected with human T-cell lymphotropic virus-1 (HTLV-1). Clinically, ATL is subclassified into four subtypes: smoldering, chronic, lymphomatous, and acute. Two autocrine loops (IL-2/IL-2Ralpha and IL-15/IL-15Ralpha) and one paracrine stimulation loop that involves IL-9 expression by ATL cells and IL-9Ralpha expression on monocytes are required to maintain viability and proliferation in the smoldering and chronic forms of the disease. These assays examined the differential response profiles for the MIPE library of approved and investigational drugs versus an IL2 dependent and independent matched ATL cell line, with the current submission examining the differential response profiles for drugs on an IL2 dependent matched ATL cell line.
# Plate log growing ED40515 +IL2 cells: 1000cells/ well in 5uL phenol red free RPMI +5% FBS +1x p/s, Glutamine using 1536 well white griener tissue culture plates and multidrop cassette acoustic dispensing Columns 1 and 3 DMSO Columns 2 and 4, 9.2 uM Bortezomib Incubate 48 hours for celltiter glo 37C with 5%CO2 and 95% humidity with low evaporation lids Dispense 3 uL per well of cell titer glo with multidrop Incubate for 15 minutes at RT Read on VL/2 using Luminesence Wheel (Filter A)
row,SMILES,Potency
1,CCCS(=O)(=O)Nc1ccc(F)c(C(=O)c2c[nH]c3ncc(Cl)cc23)c1F,16.6 µM (active)
2,Cc1ccc(-n2nc(C(C)(C)C)cc2NC(=O)Nc2ccc(OCCN3CCOCC3)c3ccccc23)cc1,26.4 µM (active)
3,CCC(=O)N[C@H]1CC[C@H](C(=O)N(C)c2ccc(-c3nc4ccccc4o3)cc2)C1,3.32 µM (active)
4,CN(C)c1ccc(Nc2nc(N)n(C(=O)c3c(F)cccc3F)n2)cc1,0.743 µM (active)
5,Cc1cc(Nc2nc(N[C@@H](C)c3ncc(F)cn3)ncc2Cl)n[nH]1,0.662 µM (active)
6,CCOC(=O)C1=C[C@@]2(CC)CCCN3CCc4c(n1c1ccccc41)[C@H]32,9.5 µM (active)
7,CNCc1ccc(-c2[nH]c3cc(F)cc4c3c2CCNC4=O)cc1,20.9 µM (active)
8,CC(C)(Sc1ccc(CCN(CCCCC2CCCCC2)C(=O)NC2CCCCC2)cc1)C(=O)O,18.7 µM (active)
9,O=C(O)c1ccc(-c2c[nH]c3ccc(-c4ccccc4)cc23)cc1C1CCCC1,5.26 µM (active)
10,COc1cc(F)c(F)c(Nc2ccc(I)cc2F)c1NS(=O)(=O)C1(C[C@H](O)CO)CC1,37.2 µM (active)
11,COc1ccc(-c2c(-c3ccc(O)cc3O)n[nH]c2C)cc1,2.09 µM (active)
12,COc1cc2c(cc1OC)CN(CCc1ccc(NC(=O)c3cccc4c(=O)c5cccc(OC)c5[nH]c34)cc1)CC2,16.6 µM (active)
13,CCN(c1ccccc1)c1cc(NC)[n+](C)c(C)n1,18.7 µM (active)
14,CC1(C)Cc2c(-c3ccccc3)c(-c3ccc(Cl)cc3)c(CC(=O)O)n2C1,5.26 µM (active)
15,CN(C)c1ccc(C2Nc3ccc4ccccc4c3C3=C2C(=O)CC(C)(C)C3)cc1Br (stereo not given),14.8 µM (active)
16,Cc1ccnc(NS(=O)(=O)c2ccc(NC(=O)Nc3ccc(S(=O)(=O)Nc4nccc(C)n4)cc3)cc2)n1,23.5 µM (active)
17,Cc1cc(C=c2sc3nc4ccccc4n3c2=O)c(C)n1-c1ccccc1,6.62 µM (active)
18,CN[C@@H](C)C(=O)N[C@H]1CCCC[C@H]2CC[C@@H](C(=O)N[C@@H](c3ccccc3)c3cn(CCCCc4ccc(CCCCn5cc([C@@H](NC(=O)[C@@H]6CC[C@@H]7CCCC[C@H](NC(=O)[C@H](C)NC)C(=O)N76)c6ccccc6)nn5)cc4)nn3)N2C1=O,23.5 µM (active)
19,Cc1c(CN2CCN(C(=O)C(C)C)CC2)sc2c(N3CCOCC3)nc(-c3cnc(N)nc3)nc12,1.66 µM (active)
20,C[C@]12CCC(=O)C=C1CC[C@@H]1[C@@H]2[C@@H](O)C[C@@]2(C)[C@H]1CC[C@]2(O)C(=O)CO,14.8 µM (active)

row,SMILES,Potency
1,CCn1c(-c2nonc2N)nc2cnc(Oc3cccc(NC(=O)c4ccc(OCCN5CCOCC5)cc4)c3)cc21,0.59 µM (active)
2,NC(=O)c1ccc(I)c([N+](=O)[O-])c1,37.2 µM (active)
3,C#Cc1cccc(Nc2ncnc3cc(OCCOC)c(OCCOC)cc23)c1,9.35 µM (active)
4,CC1(C)SCCN(S(=O)(=O)c2ccc(OCC#CCO)cc2)[C@@H]1C(=O)NO,23.5 µM (active)
5,Fc1ccc(Cl)cc1-c1nc(Nc2ccncc2)c2nccnc2n1,13.2 µM (active)
6,COc1ccc(-c2ccc3c(N4CCOCC4)nc(N4C[C@@H](C)O[C@@H](C)C4)nc3n2)cc1CO,1.48 µM (active)
7,O=C(C=Cc1ccc(/C=C/C(=O)Nc2ccc(C3=NCCN3)cc2)cc1)Nc1ccc(C2=NCCN2)cc1,2.09 µM (active)
8,CCC(C)n1ncn(-c2ccc(N3CCN(c4ccc(OC[C@H]5CO[C@](Cn6cncn6)(c6ccc(Cl)cc6Cl)O5)cc4)CC3)cc2)c1=O (stereo not given in full),1.32 µM (active)
9,COc1cccc2cc(-c3nc(C4CCC(C(=O)O)CC4)n4ncnc(N)c34)[nH]c12 (stereo not given),4.18 µM (active)
10,Cc1cccc(-c2[nH]c(C(C)(C)C)nc2-c2ccc3nccnc3c2)n1,16.6 µM (active)
11,Nc1ncnc2nc(-c3ccc(N4CCOCC4)nc3)cc(-c3cccc(Br)c3)c12,14.8 µM (active)
12,CN([C@@H](Cc1ccc(OS(=O)(=O)c2cccc3cnccc23)cc1)C(=O)N1CCN(c2ccccc2)CC1)S(=O)(=O)c1cccc2cnccc12,6.62 µM (active)
13,O=C(O)CCc1ccc(NCc2cccc(Oc3ccccc3)c2)cc1,0.0833 µM (active)
14,COc1ccc(-c2oc3cc(OC)ccc3c2C(=O)c2ccc(C#N)cc2)cc1,20.9 µM (active)
15,CN(C)C(=O)c1ccc(S(=O)(=O)c2ccc(NC(=O)[C@@](C)(O)C(F)(F)F)c(Cl)c2)cc1,0.332 µM (active)
16,CCOc1ccc(Cc2cc([C@@H]3O[C@H](CO)[C@@H](O)[C@H](O)[C@@H]3O)ccc2Cl)cc1,4.69 µM (active)
17,Cc1cc(-c2nnc3n2CCCCC3)c(C)n1-c1ccc(F)cc1,11.8 µM (active)
18,Cc1cccc(-c2nn(C(=S)Nc3ccccc3)cc2-c2ccnc3ccccc23)n1,2.35 µM (active)
19,Nc1nc2ccc(OC(F)(F)F)cc2s1,23.5 µM (active)
20,CCc1cc(Nc2nccc(-c3c(-c4ccc(OC)c(C(=O)Nc5c(F)cccc5F)c4)nc4ccccn34)n2)c(OC)cc1N1CCC(N2CCN(S(C)(=O)=O)CC2)CC1,1.66 µM (active)
